Source: PubChem BioAssay
12-LOX inh – blocks human arachidonate 12S-lipoxygenase; P18054; purified 12hLO, xylenol orange hydroperoxide absorbance; Potency, µM (highest dose often 108 µM), inactives show at the top dose activity change, negative = inhibition, actives largely listed as inhibitors; 1.1% of 580,000 active; AID 1671190; note: % is set by controls: 0 for no effect and ±100 for the full control effect
Target sequence (P18054 whole entry, looked up): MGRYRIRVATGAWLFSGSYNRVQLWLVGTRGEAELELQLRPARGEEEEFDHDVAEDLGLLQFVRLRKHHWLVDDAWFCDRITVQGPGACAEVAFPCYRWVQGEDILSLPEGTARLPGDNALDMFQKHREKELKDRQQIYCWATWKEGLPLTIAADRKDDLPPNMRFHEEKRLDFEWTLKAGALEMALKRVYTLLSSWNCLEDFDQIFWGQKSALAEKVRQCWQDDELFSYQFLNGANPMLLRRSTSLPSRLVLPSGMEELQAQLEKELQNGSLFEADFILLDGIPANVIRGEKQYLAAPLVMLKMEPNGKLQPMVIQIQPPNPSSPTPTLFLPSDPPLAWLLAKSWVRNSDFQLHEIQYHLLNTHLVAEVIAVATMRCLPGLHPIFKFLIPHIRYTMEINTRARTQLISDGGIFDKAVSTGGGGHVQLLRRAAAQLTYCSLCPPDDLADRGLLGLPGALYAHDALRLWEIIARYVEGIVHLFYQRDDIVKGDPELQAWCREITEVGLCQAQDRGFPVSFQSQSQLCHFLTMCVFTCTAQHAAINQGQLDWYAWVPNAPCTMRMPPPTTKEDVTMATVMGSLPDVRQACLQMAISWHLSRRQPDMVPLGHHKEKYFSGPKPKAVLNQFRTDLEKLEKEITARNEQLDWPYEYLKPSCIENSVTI
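Hydroperoxide product was detected by ferrous iron/xylenol orange as the 573 to 405 nm absorbance ratio. Arachidonic acid at 40 uM (final) was turned over for 30 min at room temperature by 150 nM human 12hLO, pH 7.0 Hepes buffer, after 15 min compound preincubation.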
TGFb inhibitor – TGF-b pathway inhibition. HepG2 CAGA-GFP TGF-b/SMAD3 reporter, GFP fluorescence, 18 h; TGF-beta stimulated, 500 pg/mL final. AID 588855. Potency, µM (titrated, usually from 46.1 µM), for inactives: at the highest dose activity, negative = inhibition, actives largely listed as inhibitors. 1.2% of 410,000 active; note: % is set by controls: 0 for no effect and ±100 for the full control effect; nearly all actives have a fitted effect of over 65% in size
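HEPG2 CAGA-GFP reporter cells (1000/well, DMEM with 1% FBS) received compounds, then recombinant TGF-beta at 500 pg/mL final for 18 hours at 37 degrees C. Per-cell GFP summed per well was normalised to unstimulated and stimulated DMSO controls before curve fitting.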
ATXN2 expr inh – inhibitors of ATXN2 expression; HEK-293 ATXN2-luciferase reporter, luminescence, 24 h; Potency, µM (top dose mostly 57 µM), without a hit: at the highest dose activity change, negative = inhibition, usual class: inhibitors; 0.72% of 360,000 active; note: % is set by controls: 0 for no effect and ±100 for the full control effect; nearly all actives have a fitted effect of over 55% in size
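ATXN2-luciferase reporter cells (luciferase flanked by upstream and downstream ATXN2 gene portions) were treated 24 h at 37 °C with compounds at up to 57 uM. SteadyGlo luminescence gave expression; GF-AFC fluorescence gave viability.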
S2 tox – reduces viability in counter-screen for ATXN expression inhibitors. S2 cells (HEK-293 line with an ATXN2-luciferase reporter) viability, CellTiter-Fluor protease fluorescence, 24 h. 0.49% of 400,000 active. Potency, µM (highest dose often 56.7 µM), actives largely listed as cytotoxic. AID 651635; note: nearly all actives have a fitted effect of over 40% in size
HepG2 tox-1 – counter-screen for TGF-b inhibitors: cytotoxicity in HepG2 cells | AID 588856 | HepG2 CAGA-GFP viability, ATP luminescence, 18 h | 0.76% of 410,000 active | Potency, µM (series often up to 46.1 µM), without a hit: top-dose activity change, negative = cytotoxicity, hits mostly cytotoxic
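CellTiter-Glo luminescence gave cytotoxicity after 18 hours at 37 degrees C. The cells were HepG2 CAGA-GFP in 1% FBS DMEM, stimulated with 500 pg/mL TGF-beta after compound addition. %Activity was normalised to no-cell wells (complete cell-killing) and DMSO (no toxicity), and curves were fitted and classified.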
TGFb CAGA inh – TGF-b pathway inhibition, cherry-pick retest. Potency, µM (top dose mostly 46.1 µM), for inactives: at the top dose activity, negative = inhibition, actives largely listed as inhibitors. shares compounds with TGFb inhibitor. HepG2 CAGA-GFP TGF-b reporter, GFP fluorescence, 18 h; cells stimulated with TGF-beta, 500 pg/mL. 63% of 1,600 active; note: % is set by controls: 0 for no effect and ±100 for the full control effect; nearly all actives have a fitted effect of over 65% in size
HepG2 tox-2 – HepG2 cytotoxicity, TGF-b inhibitor counterscreen; AID 720535; 27% of 1,600 active; shares compounds with TGFb inhibitor; Potency, µM (doses to about 46.1 µM), without a hit: top-dose activity, negative = cytotoxicity, actives largely listed as inhibitors; HepG2 CAGA-GFP viability, ATP luminescence, 18 h; cells stimulated with TGF-beta, 500 pg/mL; note: % is set by controls: 0 for no effect and ±100 for the full control effect; nearly all actives have a fitted effect of over 70% in size
CCL64 TGFb inh – orthogonal confirmation of TGF-b inhibitors in CCL64 cells. shares compounds with TGFb inhibitor. Potency, µM (top dose mostly 46.1 µM), for the others: at the highest dose activity, negative = inhibition, most hits filed as inhibitors. CCL64 CAGA-GFP reporter, TGF-b stimulated, GFP fluorescence, 18 h. 41% of 1,600 active; note: nearly all actives have a fitted effect of over 65% in size
TGFb COP inh – validation of TGF-b inhibitors in HepG2 COP promoter reporter. shares compounds with TGFb inhibitor. HepG2 COP-GFP TGF-b reporter, GFP fluorescence, 18 h; cells stimulated by added recombinant TGF-beta. Potency, µM (doses to about 46.1 µM), for the others: at the top dose activity, negative = inhibition, usual class: inhibitors. 3% of 1,600 active. AID 720537; note: nearly all actives have a fitted effect of over 70% in size
Starred values were filed as active, the others as inactive; i = inactive; ? = inconclusive; . = no result shown; [ ] = dose if it differs, or a comment. Compounds with a hit are over-represented: about 2.7% of the library has one in this group of screens. Calls come from the whole dose curve; as a rule, active = well fitted curve in the direction sought with a large enough effect; inconclusive = small, poorly fitted or top-dose-only effect, or another doubt; inactive = no such curve, though single readings can be large; an effect the other way counts as inactive or inconclusive. Potency is the fitted concentration of half-maximal effect.

SMILES | 12-LOX inh | TGFb inhibitor | ATXN2 expr inh | S2 tox | HepG2 tox-1 | TGFb CAGA inh | HepG2 tox-2 | CCL64 TGFb inh | TGFb COP inh
CCOc1ccc(NCC(=O)N/N=C/C=C/c2ccccc2)cc1 | -4% | 2% | . | i | -19% | . | . | . | .
Cc1nc2cc(-c3ccccc3)nn2c(C)c1CCC(=O)NC(C)c1ccc2c(c1)OCCO2 (centres undefined) | 3%[57.4 µM] | -12% | -25% | i | -82% | . | . | . | .
COCCNC(=O)NC(=O)CN(Cc1ccccc1)c1ccc(C)cc1 | 27% | . | . | . | . | . | . | . | .
C[C@H](CO)N1C[C@H](C)[C@@H](CN(C)S(=O)(=O)c2ccc(Cl)cc2)Oc2ccc(NS(=O)(=O)c3ccccc3)cc2CC1=O | -15% | 4.5µM* | ? | ? | 3% | ? | -11% | ? | 40%
O=[N+]([O-])c1cc(Cl)ccc1N1CCN(c2ccccc2O)CC1 | -16% | 7.1µM* | -11% | ? | -11% | ? | -6% | -7% | -3%
O=C(CN1CCN(C(=O)C2CCN(C(=O)/C=C/c3ccccc3)CC2)CC1)Nc1ccc(F)cc1 | 4% | -90% | 7% | i | -26% | -24% | -1% | -2% | 3%
CCC(C)Nc1nc(-c2ccccn2)nc2ccccc12 (centres undefined) | 19% | ? | ? | ? | -14% | 15µM* | ? | 12µM* | 72%
Oc1c(CN2CCOCC2)cc(COCc2ccccc2)c2cccnc12 | ? | 1µM* | 5.6µM* | i | -38% | -22% | ? | 8.2µM* | 21%
COc1ccc(/C=C/C(=O)c2ccccc2)cc1Cn1nnc2ccccc21 | 0% | 8.9µM* | ? | . | -17% | 6.5µM* | 23µM* | 23µM* | 0%
O=C(Nc1ccc(N2CCN(c3ncccc3C(F)(F)F)CC2)nc1)c1cccs1 | -5% | 4µM* | 34µM* | ? | -56% | ? | ? | ? | 79%
Oc1ccc(C[C@H]2CNC(=S)N2C[C@H]2CCCN2C[C@H](Cc2ccccc2)N2C[C@H](Cc3ccc(O)cc3)N(CC3CCCCCC3)C2=S)cc1 | ? | 7.1µM* | 0% | 20µM* | -112% | 23µM* | ? | 13µM* | 51%
CCOC(=O)C1CCN(C(c2cccnc2)c2c(NC(=O)c3ccco3)sc(C)c2C)CC1 (centres undefined) | -6% | 7.9µM* | ? | i | -53% | 21µM* | ? | ? | 18%
Cc1cccc(OCCOC(=O)Nc2ccccc2)c1 | -11% | 6% | 13% | i | -19% | . | . | . | .
Nc1nc(CCl)nc(Nc2ccccc2)n1 | 0% | ? | ? | . | -60% | . | . | . | .
O=C(Nc1cccc(NC(=O)c2ccc([N+](=O)[O-])o2)c1)c1ccco1 | -7% | 4µM* | -26% | ? | 11µM* | 6.5µM* | ? | 16µM* | ?
COc1ccc(NC(=O)Nc2ccc(O)c3ccccc23)cc1 | ? | 6.3µM* | ? | ? | -131% | ? | -21% | 16µM* | 0%
C(=N\N=C\c1c[nH]c2ccccc12)/c1c[nH]c2ccccc12 | -6% | . | . | . | . | . | . | . | .
O=C(COC(=O)CC(c1ccccc1)c1ccccc1)NCc1ccc(Cl)cc1 | -12% | 11µM* | -19% | i | -7% | ? | ? | ? | 27%
Nc1ncnc2c(C3OC(CO)C(O)C3O)scc12 (centres undefined) | -2% | -122% | ? | ? | -86% | 0.016µM* | 0.073µM* | 0.92µM* | 42%
O=C(NC(c1ccccc1)c1ccc2ccccc2n1)C1CCN(CCOc2ccc(Cl)cc2Cl)CC1 (centres undefined) | ? | 10µM* | ? | i | -93% | ? | 18µM* | ? | ?
O=C(NCc1ccccc1)C1=C[C@H](c2ccc(C(F)(F)F)cc2)C[C@H](OCc2ccc(CO)cc2)O1 | -18% | ? | -15% | ? | -28% | ? | -14% | ? | 8%
O=C(Nc1cccc(-c2nnnn2C2CC2)c1)NC1CCCCCC1 | -50% | . | . | . | . | . | . | . | .
Cc1ccc(C(=O)Nc2ccc(S(=O)(=O)N3CCCC3)cc2)o1 | 5% | 0% | 2% | i | 5% | . | . | . | .
Cc1ccc(S(=O)(=O)N/N=C2\C(=O)C3(C)CCC2C3(C)C)cc1 (centres undefined) | ? | 2% | -6% | i | -4% | . | . | . | .
C#CCN1CCC(C(=O)NCCNC(=O)C2CC2)CC1 | -37% | . | . | . | . | . | . | . | .
SMILES | 12-LOX inh | TGFb inhibitor | ATXN2 expr inh | S2 tox | HepG2 tox-1 | TGFb CAGA inh | HepG2 tox-2 | CCL64 TGFb inh | TGFb COP inh
CCOC(=O)N(C)c1c(CC)nc2c(OCc3ccc(C(F)(F)F)cc3)cccn12 | 10% | ? | ? | i | -12% | ? | -19% | 4% | 0%
C/C(=N/Nc1cccc(Cl)c1)c1ccccc1Br | -65% | . | . | . | . | . | . | . | .
CN(C(=O)C=Cc1ccco1)c1ccccc1 | -47% | -5% | 1% | i | -55% | . | . | . | .
COc1ccc(NS(=O)(=O)c2cc(NC(=O)CNC(=O)c3cccc(OC)c3)ccc2C)cc1 | 6% | ? | 5% | i | 7% | ? | -8% | ? | -1%
CS(=O)(=O)N(CCCC(=O)Nc1ccc2c(c1)OCCO2)c1ccc(Cl)cc1 | -19% | . | . | . | . | . | . | . | .
CCOc1ccc(S(=O)(=O)N2CCN(C(=S)NCc3ccco3)CC2)cc1 | -15% | 8.9µM* | -4% | i | -22% | ? | -1% | ? | 3%
COc1ccc(Nc2nc(-c3ccccc3)nc3ccccc23)cc1 | 0% | ? | -30% | ? | -33% | ? | -25% | ? | 5%
Cc1cccc(C(=O)N2CCC(=O)N(C(COCc3ccccc3)Cc3ccccc3)CC2)c1 (centres undefined) | 0% | 3% | -21% | i | -8% | . | . | . | .
C[C@H](CO)N1C[C@H](C)[C@H](CN(C)S(=O)(=O)c2cccs2)Oc2ccc(NC(=O)Nc3ccc4c(c3)OCO4)cc2CC1=O | -28% | ? | -24% | ? | 2% | ? | -24% | -16% | 9%
CCOc1ccc(NC(=O)c2ccc3c(SCC(=O)O)c4c(nc3c2)CCCC4)cc1 | -14% | -5% | 14% | i | -4% | . | . | . | .
